From PubChem BioAssay (NCI)
The panel holds about 83,000 compounds, 20% with a hit somewhere; the sample as a whole holds those more often.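 Single-concentration screen, 48 h exposure, 96-well plates. Endpoint: percent growth. Below 10 = active.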

Legend:
Test in all cases: NCI-60 one-dose screen, 48 h (100 = growth as untreated, 0 = no growth, -100 = all killed)
Conditions in all cases: 10 µM
NCI-H23 lung = system: NCI-H23 lung
NCI-H226 lung = system: NCI-H226 lung
NCI-H322M lung = system: NCI-H322M lung
HOP-62 NSCLC = system: HOP-62 NSCLC
NCI-H460 lung = system: NCI-H460 lung
HOP-92 NSCLC = system: HOP-92 NSCLC
NCI-H522 lung = system: NCI-H522 lung
786-0 renal = system: 786-0 renal
COLO 205 colon = system: COLO 205 colon
A549/ATCC NSCLC = system: A549/ATCC NSCLC

Measured: growth

CN(C)c1ccc(CNC(C(=O)c2ccccc2)c2ccccc2)cc1 (stereo not given)
inactive: NCI-H23 lung 98.5% | NCI-H226 lung 101% | NCI-H322M lung 92.8% | HOP-62 NSCLC 75.5% | NCI-H460 lung 110% | HOP-92 NSCLC 78.9% | NCI-H522 lung 85.4% | 786-0 renal 109% | COLO 205 colon 113%

Nc1ccc(N=Nc2ccc(S(=O)(=O)O)cc2)c2ccccc12
inactive: NCI-H23 lung 86.2% | NCI-H226 lung 87% | NCI-H322M lung 91.8% | HOP-62 NSCLC 63.7% | NCI-H460 lung 94.8% | HOP-92 NSCLC 76.9% | NCI-H522 lung 95.7% | 786-0 renal 106% | COLO 205 colon 90.7%

COc1ccc(C(O)c2ccccc2)cc1 (stereo not given)
inactive: NCI-H23 lung 97.6% | NCI-H226 lung 94% | NCI-H322M lung 93.7% | HOP-62 NSCLC 90.6% | NCI-H460 lung 98.7% | HOP-92 NSCLC 93.4% | NCI-H522 lung 94.8% | 786-0 renal 100% | COLO 205 colon 106%

C1CNC(C2=NCCN2)=N1
inactive: NCI-H23 lung 106% | NCI-H226 lung 103% | NCI-H322M lung 90.9% | HOP-62 NSCLC 99.4% | NCI-H460 lung 101% | HOP-92 NSCLC 93.6% | NCI-H522 lung 101% | 786-0 renal 103% | COLO 205 colon 114%

CC1(c2ccccc2)NC(=O)NC1=O (stereo not given)
inactive: NCI-H23 lung 116% | NCI-H226 lung 98.3% | NCI-H322M lung 97.2% | HOP-62 NSCLC 111% | NCI-H460 lung 118% | HOP-92 NSCLC 100% | NCI-H522 lung 99.4% | A549/ATCC NSCLC 96.5% | COLO 205 colon 130%

c1ccc(Cc2ccccc2)cc1
inactive: NCI-H23 lung 107% | NCI-H226 lung 112% | NCI-H322M lung 96.2% | HOP-62 NSCLC 101% | NCI-H460 lung 109% | HOP-92 NSCLC 59.2% | A549/ATCC NSCLC 39.8% | 786-0 renal 92.7% | COLO 205 colon 125%

CCCCCCCCCCCCCCCCC1CC(=O)OC1=O (stereo not given)
inactive: NCI-H23 lung 107% | NCI-H226 lung 103% | NCI-H322M lung 114% | HOP-62 NSCLC 95.2% | NCI-H460 lung 118% | HOP-92 NSCLC 125% | NCI-H522 lung 98.6% | A549/ATCC NSCLC 98.5% | COLO 205 colon 111%

O=C(Nc1ccccc1C(=O)NCC1CC1)c1cccs1
inactive: NCI-H23 lung 109% | NCI-H226 lung 88.1% | NCI-H322M lung 126% | HOP-62 NSCLC 103% | NCI-H460 lung 105% | HOP-92 NSCLC 71.6% | A549/ATCC NSCLC 102% | 786-0 renal 101% | COLO 205 colon 116%

CCOC(=O)/C(C#N)=C/c1cccc(C)c1
inactive: NCI-H23 lung 99.5% | NCI-H226 lung 109% | NCI-H322M lung 95% | HOP-62 NSCLC 101% | NCI-H460 lung 103% | HOP-92 NSCLC 83.8% | A549/ATCC NSCLC 95.5% | 786-0 renal 98.3% | COLO 205 colon 119%

COc1cc2c(cc1OC)[C@H](C(=O)O)[C@@H](c1ccc(OC(C)C)c(OC)c1)N(C)C2=O
inactive: NCI-H23 lung 96.8% | NCI-H226 lung 89.9% | NCI-H322M lung 83.5% | HOP-62 NSCLC 92.4% | NCI-H460 lung 105% | HOP-92 NSCLC 83.3% | A549/ATCC NSCLC 106% | 786-0 renal 100% | COLO 205 colon 118%

N#CC(=Nc1cccc(F)c1)C1=C(O)c2ccccc2C1=O
inactive: NCI-H23 lung 94.8% | NCI-H226 lung 79.6% | NCI-H322M lung 96.3% | HOP-62 NSCLC 88.4% | NCI-H460 lung 102% | HOP-92 NSCLC 63.8% | A549/ATCC NSCLC 95.6% | 786-0 renal 97.5% | COLO 205 colon 96%

CCOC(=O)Nc1nn[nH]n1
inactive: NCI-H23 lung 102% | NCI-H226 lung 107% | NCI-H322M lung 129% | HOP-62 NSCLC 113% | NCI-H460 lung 99.9% | HOP-92 NSCLC 97.3% | A549/ATCC NSCLC 103% | 786-0 renal 105% | COLO 205 colon 107%

OC1CCCc2ccccc21 (stereo not given)
inactive: NCI-H23 lung 104% | NCI-H226 lung 104% | NCI-H322M lung 89.6% | HOP-62 NSCLC 104% | NCI-H460 lung 101% | HOP-92 NSCLC 112% | A549/ATCC NSCLC 51.3% | 786-0 renal 103% | COLO 205 colon 115%

COc1cccc(COC(=O)Nc2ccccc2)c1OC
inactive: NCI-H23 lung 110% | NCI-H226 lung 96.6% | NCI-H322M lung 101% | HOP-62 NSCLC 100% | NCI-H460 lung 103% | HOP-92 NSCLC 109% | A549/ATCC NSCLC 94.5% | 786-0 renal 98.9% | COLO 205 colon 114%

O=C1C[C@H](c2ccccc2)[C@H](c2ccccc2)C1
inactive: NCI-H23 lung 102% | NCI-H226 lung 97.6% | NCI-H322M lung 99.7% | HOP-62 NSCLC 98.5% | NCI-H460 lung 112% | HOP-92 NSCLC 70.9% | NCI-H522 lung 79% | 786-0 renal 101% | COLO 205 colon 113%
